These results are taken from the supplement of paper PMC8387472.

Holding throughout (test): fraction of 1-bp insertions among edited reads; higher = more 1-bp insertion outcomes
What all share (conditions): mESC; 2uM; 72 h treatment, harvest day 5

Compound in one assay: Nc1nc2[nH]cc(CCc3ccc(C(=O)N[C@@H](CCC(=O)O)C(=O)O)cc3)c2c(=O)[nH]1 [Pemetrexed]
Compound in assay [1]: Nc1ncnc2c1c(-c1cnc3[nH]ccc3c1)nn2C1CCCC1
Compound in assay [2]: O=C(c1cccc(Cl)c1F)N1CCN(Cc2cccc(Nc3nccs3)n2)CC1
Compound in another assay: O=C1Cc2c([nH]c3ccc(Br)cc23)-c2ccccc2N1 [Kenpaullone]
Compound in a further assay: O=c1c(-c2ccc(O)cc2)coc2cc(O)cc(O)c12 [Genistein]
Compound in assay [3]: O=c1cc(N2CCOCC2)oc2c(-c3ccc4c(c3)OCCO4)csc12
Compound in another assay: S=c1[nH]cnc2nc[nH]c12 [Mercaptopurine (6-MP)]
Compound in assay [4]: S=c1nc[nH]c2nc[nH]c12 [6-Mercaptopurine (6-MP) Monohydrate]

“2.0 (DMSO control at this site: 1-bp insertion 0.364, MH deletion 0.356, edited 0.125) GGTGCCCCCGAGACCTACGCGAACCGAAATCGATGTCCGGTGCGCAAGCAGGGCTGGCGTC”: the “fraction of 1-bp insertions among edited reads” value (from here on “fraction”) with Pemetrexed was determined as 0.327; in assay [1], 0.539; in assay [2], 0.498; in the assay with Kenpaullone it was 0.478; with Genistein, 0.309; in assay [3] it was 0.331. Further, the results for the “fraction” value (in the assay with Mercaptopurine (6-MP); in assay [4]) were 0.452 and 0.434, respectively.

For the target “40.0 (DMSO control at this site: 1-bp insertion 0.072, MH deletion 0.192, edited 0.189) GCGAATCAACTGTTCAACAACAGCAGCAGCCACCTGGAGGACTACAGTGGCCTGTCCGTGT”, the “fraction” value was found to be 0.0582 with Pemetrexed; 0.107 in assay [1]; 0.0793 in assay [2]; 0.0742 with Kenpaullone; 0.0673 with Genistein; 0.0807 in assay [3]. Moreover, the “fraction” value stood at 0.0821 in the assay with Mercaptopurine (6-MP) and 0.084 in assay [4].

For the target “38.0 (DMSO control at this site: 1-bp insertion 0.063, MH deletion 0.487, edited 0.17) GGGCTGGGTGCTAAAATGAGGAGCTCCAAGAAGACTGAGGTGAACCTGGAGGCCCCTGAGC”, the “fraction” value with Pemetrexed is 0.0448; in assay [1] it was 0.104; in assay [2], 0.0891; with Kenpaullone, 0.102; in the assay with Genistein it was 0.0646; in assay [3] it was 0.0742. Also, the “fraction” value in the assay with Mercaptopurine (6-MP) was 0.0697; in assay [4], 0.0502.

On to “5.0 (DMSO control at this site: 1-bp insertion 0.214, MH deletion 0.567, edited 0.105) CGCTGACCCGAGACCTACGCGAACCGAAATCGGCGACCGGTGCGCAAGCAGGGCTGGCGTC”, for which the “fraction” value was 0.184 with Pemetrexed; 0.293 in assay [1]; 0.277 in assay [2]; 0.277 with Kenpaullone; 0.203 with Genistein; 0.187 in assay [3]. In addition, the “fraction” value with Mercaptopurine (6-MP) stood at 0.27; in assay [4], 0.272.

As for “4.0 (DMSO control at this site: 1-bp insertion 0.146, MH deletion 0.523, edited 0.125) ACGCCTTAGTGCACGAGTGACGGGATAATGTGGTCTCAGGTAATTGATAGGCTTCCAACTT”, the “fraction” value was found to be 0.121 with Pemetrexed; 0.237 in assay [1]; 0.18 in assay [2]; 0.171 in the assay with Kenpaullone; 0.126 in the assay with Genistein; 0.137 in assay [3]. Also, the “fraction” value with Mercaptopurine (6-MP) was found to be 0.161; in assay [4] it was 0.153.

In the case of “19.0 (DMSO control at this site: 1-bp insertion 0.121, MH deletion 0.101, edited 0.057) TCTGCAGGGGTCGGAACCCGGGGGCTAGGGCTATCCCGGGGGCTAGGGCTATTAGCGAACC”, the “fraction” value came to 0.0345 in the assay with Pemetrexed; 0.138 in assay [1]; 0.109 in assay [2]; 0.0939 with Kenpaullone; 0.0748 with Genistein; 0.0634 in assay [3]. Also, the “fraction” value with Mercaptopurine (6-MP) worked out at 0.0615; in assay [4], 0.104.

For “7.0 (DMSO control at this site: 1-bp insertion 0.128, MH deletion 0.374, edited 0.098) TACTCAACCGAGACCTACGCGAACCGAAATCGTATGCCGGTGCGCAAGCAGGGCTGGCGTC”, the “fraction” value came out at 0.0646 with Pemetrexed; 0.128 in assay [1]; 0.15 in assay [2]; 0.156 with Kenpaullone; 0.12 with Genistein; 0.16 in assay [3]. Moreover, the “fraction” value came out at 0.145 with Mercaptopurine (6-MP) and 0.197 in assay [4].

Take “39.0 (DMSO control at this site: 1-bp insertion 0.328, MH deletion 0.371, edited 0.204) CTGCACAGTCACTTAGGATAGGAGAAGATGATGTATAGGGTTTAGTGGGAGATGTTGCAAG”: the “fraction” value with Pemetrexed was found to be 0.395; in assay [2] it was 0.45; with Kenpaullone, 0.572; in the assay with Genistein, 0.372; in assay [3] it was 0.355; with Mercaptopurine (6-MP), 0.407. The “fraction” value in assay [4] came to 0.417.

For “15.0 GCGCCTCCAATGACCCAGTGGGATCCTACTCCATAATGGGATCCTGGGGATTCCTCGCTCC”, the “fraction” value with Genistein amounted to 0.0821; in assay [4] it was 0.0929.

Turning to “46.0 TTAAGAGCAATGTTCACGCAACTTGAAATTATATCTGTGGTCTTCAAATTGTCTTTTGTCA”, the “fraction” value with Pemetrexed came out at 0.309; in assay [1], 0.0621; in the assay with Genistein it was 0.25; in assay [4], 0.17.

For “8.0 GCATGCGTGTTTTGGGACAATGTAGTATACATTTGGGAGGCTCTCAGCTTTTCCCAATAAA”, the “fraction” value in the assay with Pemetrexed was found to be 0.255; in assay [1] it was 0.646; with Kenpaullone, 0.441; in assay [4], 0.442.

“45.0 (DMSO control at this site: 1-bp insertion 0.017, MH deletion 0.666, edited 0.101) TTACACAGCATGAACTGCTAGGTGATGATGTCAGATTCGGTTTTACTAACTTCTCCAAAAA”: the “fraction” value with Pemetrexed stood at 0.0325; in assay [1] it was 0.0301; in assay [2], 0.0412; in the assay with Kenpaullone it was 0.0351; with Genistein it was 0.0293; in assay [3], 0.0264. In addition, the “fraction” value was found to be 0.0287 with Mercaptopurine (6-MP) and 0.0267 in assay [4].

As to “21.0 CGATTGAGAGTCAAACGGGCCAGAAAACTCCGGGAACGGGCCAGAAAACTCCGGGGCATGG”, the “fraction” value with Pemetrexed is 0.0119; in assay [1], 0.0122; with Kenpaullone, 0.0245; with Genistein, 0.0192; in assay [3] it was 0.0417; with Mercaptopurine (6-MP), 0.0152. In assay [4], the “fraction” value was 0.0297.

Turning to “42.0 (DMSO control at this site: 1-bp insertion 0.145, MH deletion 0.655, edited 0.132) GGGCTAAACCTATGAGCACAGTAGAACTAAGGGTGGGTGGTGTAGCTAAAGAACTTGACCA”, the “fraction” value with Pemetrexed is 0.118; in assay [1], 0.246; in assay [2], 0.201; in the assay with Kenpaullone it was 0.21; with Genistein, 0.144; in assay [3], 0.141. The “fraction” value came to 0.181 in the assay with Mercaptopurine (6-MP) and 0.198 in assay [4].

For the target “26.0 (DMSO control at this site: 1-bp insertion 0.518, MH deletion 0.262, edited 0.026) AGGGCGCGCCCCACGCACTCTGCGGCAAGTCCCTCTGCGGCAAGTCCTCGGCCCGGAAGAC”, the “fraction” value worked out at 0.284 in the assay with Pemetrexed; 0.567 in assay [1]; 0.537 in assay [2]; 0.496 in the assay with Kenpaullone; 0.46 in the assay with Genistein; 0.363 in assay [3]. Moreover, the “fraction” value amounted to 0.491 in the assay with Mercaptopurine (6-MP) and 0.494 in assay [4].

Consider “25.0 (DMSO control at this site: 1-bp insertion 0.017, MH deletion 0.774, edited 0.143) GGGCCTGAATGGTGTGGACATCTACTCGCTGGTGAGCTGGTGACTGAAAACATTCAGTGGC”, for which the “fraction” value turned out to be 0.0305 with Pemetrexed; 0.0264 in assay [1]; 0.0219 in assay [2]; 0.0271 with Kenpaullone; 0.0281 in the assay with Genistein; 0.0315 in assay [3]. Further, the “fraction” value turned out to be 0.0245 with Mercaptopurine (6-MP) and 0.0323 in assay [4].

Turning to “17.0 (DMSO control at this site: 1-bp insertion 0.112, MH deletion 0.348, edited 0.058) CCATAGCGCGATAAATATGACGGCTCATCCTGTATGACGGCTCATCCTGTATCAACTGTCC”, the “fraction” value with Pemetrexed is 0.0727; in assay [1], 0.193; in assay [2] it was 0.111; with Kenpaullone, 0.166; in the assay with Genistein it was 0.119; in assay [3] it was 0.172. Besides, the “fraction” value with Mercaptopurine (6-MP) was 0.17; in assay [4], 0.144.

For the target “35.0 (DMSO control at this site: 1-bp insertion 0.01, MH deletion 0.72, edited 0.098) CCACTTTTAGAGAGGGTGAAAATCATCAGTTATCATCAGGGCAACAAATTGCTTTCTCCTA”, the “fraction” value worked out at 0.0156 with Pemetrexed; 0.0183 in assay [1]; 0.0381 in assay [2]; 0.0204 with Kenpaullone; 0.00956 with Genistein; 0.0278 in assay [3]. Moreover, the entries for the “fraction” value (with Mercaptopurine (6-MP); in assay [4]) were 0.0333 and 0.0402, respectively.

Take “34.0 (DMSO control at this site: 1-bp insertion 0.184, MH deletion 0.385, edited 0.103) ATTATAGGACCCTGAGGGAGCAGAGATGTGGGAATGGGGGCCGAGCCAATTGTGATGTAAG”: the “fraction” value with Pemetrexed turned out to be 0.121; in assay [1] it was 0.233; in assay [2], 0.211; with Kenpaullone, 0.154; with Genistein, 0.11; in assay [3], 0.176. For the same target, the “fraction” value with Mercaptopurine (6-MP) was found to be 0.213; in assay [4] it was 0.2.
